# Screening data as filed in PubChem BioAssay.
# CatB mixtures: human cathepsin B inhibition by mixtures; Purified cathepsin B, AMC dipeptide fluorescence, compound mixtures; P07858; inhibition, %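 (ten-compound pools at 5 µM per compound and 50 µM total)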; 62,000 compounds, 0.06% hits; in the data active means inhibition above about 22%, passing the limit was not always enough;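 further: 0% = enzyme without compound and 100% = no enzyme blank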
# CatS inh: inhibitors of human cathepsin S | P25774 | recombinant cathepsin S, AMC dipeptide fluorescence, pooled mixtures | inhibition, %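 (tested at 5 µM per compound within 10-compound mixtures)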 | 62,000 compounds, 0.06% hits; in the data active means inhibition above about 32%, passing the limit was not always enough;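 further: 0% = enzyme without compound and 100% = blank without enzyme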
# Target sequence (P25774 115-331 limits assumed): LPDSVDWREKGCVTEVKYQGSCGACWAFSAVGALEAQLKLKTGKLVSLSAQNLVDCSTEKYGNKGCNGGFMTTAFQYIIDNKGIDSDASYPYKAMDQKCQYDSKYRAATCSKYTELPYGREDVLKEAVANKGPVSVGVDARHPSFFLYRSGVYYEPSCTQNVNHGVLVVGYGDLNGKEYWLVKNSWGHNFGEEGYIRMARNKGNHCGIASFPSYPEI
# CatL block: blocks human cathepsin L protease activity | inhibition, %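 (tested at 10 µM)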 | purified cathepsin L, fluorogenic substrate, fluorescence | P07711 | 58,000 compounds, 0.17% hits; in the data active means inhibition above about 45%;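 further: 0% = enzyme with no compound and 100% = no enzyme blank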
# CatG inh: blocks human cathepsin G enzyme activity. P08311. 62,000 compounds, 0.2% hits. inhibition, % at 5 µM (by protocol). purified enzyme, AMC-tetrapeptide fluorescence, pooled mixtures;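 active means inhibition above 20% in each of the two mixture wells holding the compound; inactive means inhibition of 20% or less in either well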;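 further: 0% = enzyme control without mixture and 100% = blank lacking enzyme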
# CatB inh: inhibitors of human cathepsin B | P07858 | purified cathepsin B, fluorogenic substrate, fluorescence | inhibition, %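 (tested at 10 µM)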 | 63,000 compounds, 0.1% hits | AID 453; in the data active means inhibition above about 21%;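 further: 0% = enzyme with no compound and 100% = no enzyme blank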
# C1s inh: blocks human complement C1s protease activity; P09871; purified C1s, fluorogenic AMC substrate, pooled mixtures; mean inhibition % of two 10-compound mixtures (hits give high values), % at 5 µM (by protocol); 62,000 compounds, 0.16% hits; AID 538;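 active means inhibition above 20% in each of the two 10-compound mixture wells holding the compound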;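 further: 0% = enzyme wells lacking compound mixture and 100% = no-enzyme blank wells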
# Numbers without * were called inactive; x = not tested or not shown. Compounds with a hit are over-represented: about 0.54% of the library has one in this group of screens.
SMILES,CatB mixtures,CatS inh,CatL block,CatG inh,CatB inh,C1s inh
O=C1NCCN2CCCC12 (centres undefined),x,x,5,x,2,x
CCSc1nnc([C@@H](N)Cc2c[nH]c3ccccc23)o1,-4,3,-5,0,-2,-4
Cc1cccc(NC(=O)CSc2nnc([C@@H](N)Cc3c[nH]c4ccccc34)o2)c1C,1,10,101*,-1,1,-6
OCC1(CO)COC(c2cccnc2)N1 (centres undefined),9,-1,-2,11,0,19
CCn1nc(-c2ccccc2)nc2c(=O)n(C)c(=O)nc1-2,47,x,85*,2,76*,1
O=C(CCC(=O)N1CCC2(CC1)OCCO2)Nc1nnc(C(F)(F)F)s1,1,-14,6,10,1,10
CC1(C)C(c2ccccc2)=NC(c2cccnc2)N1O (centres undefined),7,18,28,8,3,62*
Cc1nonc1-c1nc(-c2nonc2N)n[nH]1,22*,20,23,0,12,-1
